Results published in PubChem BioAssay (Tox21).
“And” between values parts separate entries of the source, which are not always exact repeats. Identical values can stand only once. Inconclusive results are not listed. Entries that show only a call come without a potency. Where a structure was tested more than once in an assay, its records may differ in their call. The source made the active and inactive calls. Unless noted, calls come from the whole dose curve; as a rule, active = well fitted curve in the direction sought with a large enough effect in the repeat runs; inconclusive = weak or mixed curves; inactive = no such curve, though single readings can be large; an effect the other way counts as inactive or inconclusive.

Tests used:
[1] = qHTS assay to identify small molecule agonists of the vitamin D receptor (VDR) signaling pathway - cell viability counter screen (AID 743224); note: nearly all actives have a fitted effect of over 50% in size; note: potency is the fitted concentration of half-maximal effect
How it was run: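 VDR-bla cells were preincubated 4 h at 37C/5% CO2, then exposed to compounds for 16 h. After the 2 h room-temperature bla FRET read, CellTiter-Glo was added to the same wells and luminescence read after 30 min.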

[2] = qHTS assay to identify small molecule antagonists of the vitamin D receptor (VDR) signaling pathway - cell viability counter screen (AID 743225); note: nearly all actives have a fitted effect of over 50% in size; note: potency is the fitted concentration of half-maximal effect
How it was run: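 Parallel cytotoxicity test: VDR-UAS-bla HEK 293T, 3 nM (final) 1-alpha,25-dihydroxyvitamin D3 with test compound, 16 h, 37C. Endpoint is CellTiter-Glo luminescence in the same wells.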

[3] = qHTS assay to identify small molecule agonists of the NFkB signaling pathway - cell viability counter screen (AID 1159515; calls by dose curve; note: nearly all actives have a fitted effect of over 55% in size; note: potency is the fitted concentration of half-maximal effect)
How it was run: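 NFkB-bla ME-180 cells, 2,000/well, were plated overnight at 37 C, 5% CO2, then exposed to compounds in DMSO for 5 hr. After the bla FRET read, CellTiter-Glo was added to the same wells; luminescence was read after 30 min at room temperature.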

[4] = qHTS assay to identify small molecule agonists of the endoplasmic reticulum stress response signaling pathway - cell viability counter screen (AID 1159517; calls by dose curve;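 note: HeLa cells carrying an ER stress response element beta-lactamase reporter; nearly all actives have a fitted effect of over 50% in size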)
How it was run: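 CellTiter-Glo was added to wells already read for beta-lactamase FRET, and luminescence was recorded 30 min later. Cells: ESRE-bla HeLa, 1,500 per well, compound exposure 5 hr at 37 C.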

[5] = qHTS assay to identify small molecule antagonists of the retinoid-related orphan receptor gamma (ROR-gamma) signaling pathway - cell viability counter screen (AID 1159520); note: nearly all actives have a fitted effect of over 50% in size
How it was run: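 Tet-on ROR gamma CHO cells (1,000/well) were plated 4 hr, given compounds in DMSO for 2 hr at 37 C, then induced with 1 uM final doxycycline for 16 hr. Viability was read as ATP by CellTiter-Glo luminescence after 30 min.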

[6] = target: Nuclear receptor ROR-gamma (Homo sapiens) (UniProt P51449); experiment: qHTS assay to identify small molecule antagonists of the retinoid-related orphan receptor gamma (ROR-gamma) signaling pathway (AID 1159521; note: nearly all actives have a fitted effect of over 50% in size; note: potency is the fitted concentration of half-maximal effect)
How it was run: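 Decreased RORE-driven luciferase luminescence indicates antagonism. Tet-on RORγ CHO cells received compound, then 1 uM final doxycycline 2 h later; signal read after 16 h incubation.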

[7] = qHTS assay to identify small molecule agonists of the AP-1 signaling pathway - cell viability counter screen (AID 1159525; calls by dose curve; note: nearly all actives have a fitted effect of over 55% in size)
How it was run: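 ME-180 AP-1-bla, 2500 cells/well, Opti-MEM + 0.5% dialyzed FBS; overnight 37 °C; cpd 15-pt titration, 5 h 37 °C; CellTiter-Glo 30 min RT; luminescence read; normalised to TOAB and DMSO controls.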

[8] = qHTS assay to identify small molecule agonists of the AP-1 signaling pathway (AID 1159526; calls by dose curve)
[9] = target: Retinoic acid receptor RXR-alpha (Homo sapiens) (UniProt P19793); experiment: qHTS assay to identify small molecule agonists of the RXR signaling pathway (AID 1159527; calls by dose curve; note: nearly all actives have a fitted effect of over 35% in size)
Retinoic acid receptor RXR-alpha (Homo sapiens), sequence (P19793 whole entry, looked up): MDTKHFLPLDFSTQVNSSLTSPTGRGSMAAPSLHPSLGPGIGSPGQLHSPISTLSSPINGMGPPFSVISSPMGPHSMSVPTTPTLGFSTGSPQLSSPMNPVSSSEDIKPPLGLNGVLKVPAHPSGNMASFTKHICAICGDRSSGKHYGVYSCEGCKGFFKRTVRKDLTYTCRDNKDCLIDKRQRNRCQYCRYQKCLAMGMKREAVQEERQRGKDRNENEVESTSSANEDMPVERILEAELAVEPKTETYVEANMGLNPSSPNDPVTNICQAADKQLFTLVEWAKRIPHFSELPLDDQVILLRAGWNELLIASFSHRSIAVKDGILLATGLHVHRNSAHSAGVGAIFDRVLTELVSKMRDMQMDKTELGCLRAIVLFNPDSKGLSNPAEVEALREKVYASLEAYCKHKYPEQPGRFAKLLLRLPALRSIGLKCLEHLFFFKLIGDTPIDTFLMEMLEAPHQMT
How it was run: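 16 hr incubation of compound-treated RXR-alpha-UAS-bla HEK 293T cells (2% charcoal-stripped FBS, 37 C) preceded a 2 hr room-temperature LiveBLAzer FRET substrate step and blue/green fluorescence measurement.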

[10] = qHTS assay to identify small molecule agonists of the RXR signaling pathway - cell viability counter screen (AID 1159529); note: nearly all actives have a fitted effect of over 50% in size; note: potency is the fitted concentration of half-maximal effect
How it was run: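 In this parallel viability measure, GeneBLAzer RXR-alpha HEK 293T cells (2% charcoal-stripped FBS) were given a 5 hr preincubation, treated with compounds 16 hr at 37 C, and read by CellTiter-Glo luminescence.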

[11] = qHTS assay to identify small molecule antagonists of the retinoid acid receptor (RAR) signaling pathway - cell viability counter screen (AID 1159551); note: nearly all actives have a fitted effect of over 35% in size
How it was run: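 C3RL4 cells were seeded overnight at 37 C, then treated with compounds plus 1 uM (final) retinol for 6 h at 37 C. Viability was read as ATP by CellTiter-Glo luminescence after 30 min at room temperature.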

[12] = qHTS assay to identify small molecule antagonists of the retinoic acid receptor (RAR) signaling pathway (AID 1159552; note: nearly all actives have a fitted effect of over 50% in size)
How it was run: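 C3RL4 RARE-luc cells, overnight plating; retinol 1 uM final added right after compound; 6 hr 37 C; luciferase read at 30 min RT.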

[13] = qHTS assay to identify small molecule agonists of the retinoic acid receptor (RAR) signaling pathway (AID 1159553); conditions: C3RL4 RARE luciferase reporter, agonist, 6 h; activation: at 73.3 µM (top of the series) unless noted; note: potency is the fitted concentration of half-maximal effect
How it was run: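 C3RL4 cells carrying a RARE luciferase reporter were plated overnight at 37 C, then exposed to compounds in DMSO for 6 hr at 37 C and 5% CO2. Luminescence was read 30 min after luciferase reagent addition at room temperature.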

[14] = qHTS assay to identify small molecule agonists of the estrogen related receptor (ERR) signaling pathway (AID 1224820)
How it was run: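 Cells: ERR line from NTP, 2,000/well. Pre-incubation 6 h, 37 C/5% CO2. Compound (DMSO) pin transfer, 18 h 37 C. One-Glo, 30 min RT, luminescence.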

[15] = tested on: estrogen-related receptor alpha (ERRalpha) with PGC-1alpha coactivator, human; experiment: qHTS assay to identify small molecule antagonists of the estrogen related receptor signaling pathway with the pleiotropic PPARgamma coactivator (PGC) (AID 1224821; calls by dose curve)
How it was run: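 Luminescent read-out (One-Glo, 30 min at room temperature) following 18 h treatment of PGC/ERR cells at 37 C with compounds delivered in DMSO. Cells had settled 6 h at 37 C/5% CO2 before dosing.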

[16] = qHTS assay to identify small molecule agonists of the estrogen related receptor signaling pathway with the pleiotropic PPARgamma coactivator (PGC) (AID 1224823)
How it was run: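 Steps: plate PGC/ERR cells at 2,000 cells/well; incubate 6 h, 37 C/5% CO2; pin-transfer compounds (DMSO); incubate 18 h, 37 C; add One-Glo; 30 min RT; read luminescence.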

[17] = qHTS assay to identify small molecule antagonists of the estrogen related receptor (ERR) signaling pathway - cell viability counter screen (AID 1224818);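 note: viability measured after 17.5 h of compound exposure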
How it was run: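 ERR reporter cells plated 6 h at 37 C/5% CO2, then compounds in DMSO pin-transferred and incubated 17.5 h at 37 C. Viability read as CellTiter-Fluor fluorescence after 30 min at 37 C.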

[18] = qHTS assay to identify small molecule antagonists of the estrogen related receptor signaling pathway with the pleiotropic PPARgamma coactivator (PGC) cell viability counter screen (AID 1224822)
How it was run: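 PGC/ERR cells were seeded at 2,000 cells/well, rested 6 h at 37 C/5% CO2, then given compounds in DMSO by pin tool and incubated 17.5 h at 37 C. Viability came from CellTiter-Fluor fluorescence after 30 min.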

Row | Compound | Potency [1] | Potency [2] | Potency [3] | Potency [4] | Potency [5] | Potency [6] | Potency [7] | Potency [8] | Potency [9] | Potency [10] | Potency [11] | Potency [12] | Potency [13] | outcome [14] | outcome [15] | outcome [16] | outcome [17] | outcome [18]
1 | CCO[Si](CCCNC(N)=O)(OCC)OCC | inactive | inactive | inactive | inactive | inactive | inactive | inactive | inactive | inactive | inactive | inactive | inactive |  |  |  |  |  | 
2 | CCOC(=O)C(C)Oc1ccc(Oc2cnc3cc(Cl)ccc3n2)cc1 (stereo not given) | inactive | inactive | inactive | inactive | inactive | inactive | inactive | inactive |  |  | inactive | inactive |  |  |  |  |  | 
3 | CC1(C)C(C=C(Cl)Cl)C1C(=O)OCc1cccc(Oc2ccccc2)c1 (stereo not given) | inactive | inactive | inactive | inactive | inactive | 54.1 µM (active) and inactive | inactive | inactive | inactive |  | inactive |  |  |  |  |  |  | 
4 | Oc1c(Cl)ccc(Cl)c1Cl | inactive | inactive | inactive | inactive | inactive |  | inactive | inactive | inactive |  | inactive | inactive | inactive |  |  |  |  | 
5 | CC[C@]12CCCN3CCc4c(n(c5ccccc45)[C@@](O)(C(=O)OC)C1)[C@@H]32 | inactive | inactive | inactive | inactive | inactive |  | inactive |  | inactive | inactive | inactive | inactive | inactive |  |  |  |  | 
6 | CCCCCCCCCCCCCO | inactive | inactive | inactive | inactive | inactive |  | inactive | inactive | inactive | inactive | inactive | inactive | inactive |  |  |  |  | 
7 | Oc1ccc(C(c2ccc(O)cc2)C(Cl)(Cl)Cl)cc1 |  |  | inactive | inactive | inactive |  | inactive | inactive |  | inactive | inactive |  |  |  |  |  |  | 
8 | [O-]/[N+](=N\O)c1ccccc1 | inactive | inactive | inactive | inactive | inactive | inactive | inactive | inactive | inactive | inactive | inactive |  | 48.6 µM (active) |  |  |  |  | 
9 | CN(C)CCCN1c2ccccc2Sc2ccc(Cl)cc21 | 21.9 µM (active) | 24.5 µM (active) and inactive | 54.9 µM (active) and inactive | inactive | inactive | 34.4 µM (active) | inactive |  |  | 43.6 µM (active) | inactive |  |  | inactive | inactive | inactive |  | 
10 | CN(Cc1cnc2nc(N)nc(N)c2n1)c1ccc(C(=O)N[C@@H](CCC(=O)O)C(=O)O)cc1 | 30.9 nM (active) and 188 nM (active) | 213 nM (active) | inactive | inactive | inactive | inactive | inactive | inactive |  |  | inactive | inactive | inactive |  |  |  | inactive | inactive
